Our source for the growth inhibition, inhibition and outcome values is PubChem BioAssay.

Values without a mark were called inactive. For some assays here: Results with a measured potency or affinity are listed apart. Active and inactive are the calls of the source. Unless noted, the rule behind the calls is not given here.

The term inhibition denotes the relative decrease from the control value, in per cent.

A short description of assay [1]: antimalarial activity against Dd2 strain (AID 2302;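 active = growth inhibition above 50% at the single 2 µM test dose, taken to imply half-maximal potency below 2 µM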;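 note: 0% = DMSO untreated growth and 100% = chloroquine plus artemisinin killed control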). The note with it: P. falciparum Dd2 in RBCs, LDH growth readout, 72 h; at 2 µM; active compounds read high.
Assay [2] in a line: HepG2 cytotoxicity, primary screen, cytotoxicity control for P. falciparum antimalarial project, cell-based, ATP luminescence (AID 2303;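 active = inhibition above 50%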;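 note: 0% = DMSO wells and 100% = digitonin-killed cells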). The following applies: HepG2 viability, 24-48 h, at 10 µM, active compounds read high.
For assay [3], the target named is L-lactate dehydrogenase (Plasmodium falciparum (isolate CDC / Honduras)) (UniProt Q27743). The experiment in a line: PfLDH activity inhibition – cell lysate, 3D7 strain, counter-screen for P. falciparum growth inhibition project (AID 2304).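 Note: 0% = vehicle and 100% = reference inhibitor.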 The following applies: P. falciparum 3D7 crude extract, LDH APAD/NBT absorbance; at 2 µM; active compounds read high. (Counterscreens check selectivity or assay interference.)

Assay [4] in a line: inhibition of 3D7 malaria parasite growth – strain 3D7 (AID 2306).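 Note: 0% = DMSO wells and 100% = chloroquine plus artemisinin control wells.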 The following applies: P. falciparum 3D7 erythrocytic growth, LDH absorbance, 72 h; at 2 µM; active compounds read high.
For assay [5], the target named is Calcium-dependent protein kinase 1 (Plasmodium falciparum (isolate 3D7)) (UniProt P62344). The experiment in a line: PfCDPK1 kinase inhibitors, biochemical, TCAMS library (AID 1159585; cut-off not given, nearly all actives have IC50 up to about 0.98 µM;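 note: inhibitors leave more ATP so luminescence rises with inhibition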). The following applies: recombinant PfCDPK1, Kinase-Glo ATP depletion luminescence.
In assay [6] the target is Plasmodium falciparum protein kinase 6 (PK6, PF3D7_1337100) (UniProt Q8IDW1). The experiment in a line: PfPK6 kinase inhibitors, biochemical, TCAMS library (AID 1159586). The note with it: recombinant PfPK6, Kinase-Glo ATP depletion luminescence. In general terms: Kinase-Glo measures the ATP left after a reaction by luminescence.
Assay [7] has as its target Protein kinase 7 (PK7), Plasmodium falciparum 3D7 (PF3D7_0213400) (UniProt Q7YTF7). Kind of assay: inhibition of Plasmodium PK7 catalytic activity – biochemical, TCAMS antimalarial set, Kinase-Glo luminescence (AID 1159587). The note with it: recombinant PfPK7, Kinase-Glo ATP depletion luminescence.
For assay [8], the target named is Calcium-dependent protein kinase 4 (Plasmodium falciparum (isolate 3D7)) (UniProt Q8IBS5). Kind of assay: PfCDPK4 kinase inhibitors, biochemical, TCAMS library (AID 1159588; cut-off not given, nearly all actives have IC50 up to about 0.91 µM). The note with it: recombinant PfCDPK4, Kinase-Glo ATP depletion luminescence.
Sequence of Calcium-dependent protein kinase 4 (Plasmodium falciparum (isolate 3D7)) (Q8IBS5 whole entry, looked up): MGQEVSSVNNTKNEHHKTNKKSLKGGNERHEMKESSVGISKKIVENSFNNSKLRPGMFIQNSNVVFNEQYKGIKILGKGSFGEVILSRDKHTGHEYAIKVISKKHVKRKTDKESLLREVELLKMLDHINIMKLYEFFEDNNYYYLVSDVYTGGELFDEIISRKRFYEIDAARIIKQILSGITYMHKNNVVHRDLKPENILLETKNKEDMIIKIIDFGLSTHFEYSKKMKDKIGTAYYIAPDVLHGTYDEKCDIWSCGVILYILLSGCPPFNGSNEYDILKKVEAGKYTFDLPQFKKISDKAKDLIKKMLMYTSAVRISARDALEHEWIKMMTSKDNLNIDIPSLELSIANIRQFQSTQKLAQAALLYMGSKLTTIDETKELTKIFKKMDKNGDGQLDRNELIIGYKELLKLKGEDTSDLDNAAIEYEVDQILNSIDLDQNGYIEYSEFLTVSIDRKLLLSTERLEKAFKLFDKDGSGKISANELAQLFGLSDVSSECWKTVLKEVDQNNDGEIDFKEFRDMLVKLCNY

Sequence of Calcium-dependent protein kinase 1 (Plasmodium falciparum (isolate 3D7)) (P62344 whole entry, looked up): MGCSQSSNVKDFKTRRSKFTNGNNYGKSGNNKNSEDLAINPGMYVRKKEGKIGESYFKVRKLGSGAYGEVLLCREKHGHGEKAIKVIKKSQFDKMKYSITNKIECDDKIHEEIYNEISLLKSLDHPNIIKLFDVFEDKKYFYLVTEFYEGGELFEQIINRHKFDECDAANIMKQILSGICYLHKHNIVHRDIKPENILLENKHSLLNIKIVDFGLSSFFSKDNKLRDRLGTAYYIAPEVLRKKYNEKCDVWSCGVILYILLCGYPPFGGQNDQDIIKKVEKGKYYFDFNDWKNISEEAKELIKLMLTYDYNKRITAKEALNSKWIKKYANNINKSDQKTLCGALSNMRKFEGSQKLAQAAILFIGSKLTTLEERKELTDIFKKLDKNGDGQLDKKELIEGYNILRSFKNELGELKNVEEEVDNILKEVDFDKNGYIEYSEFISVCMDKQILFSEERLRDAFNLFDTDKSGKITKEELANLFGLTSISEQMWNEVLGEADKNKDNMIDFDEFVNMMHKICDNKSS
Sequence of L-lactate dehydrogenase (Plasmodium falciparum (isolate CDC / Honduras)) (Q27743 whole entry, looked up): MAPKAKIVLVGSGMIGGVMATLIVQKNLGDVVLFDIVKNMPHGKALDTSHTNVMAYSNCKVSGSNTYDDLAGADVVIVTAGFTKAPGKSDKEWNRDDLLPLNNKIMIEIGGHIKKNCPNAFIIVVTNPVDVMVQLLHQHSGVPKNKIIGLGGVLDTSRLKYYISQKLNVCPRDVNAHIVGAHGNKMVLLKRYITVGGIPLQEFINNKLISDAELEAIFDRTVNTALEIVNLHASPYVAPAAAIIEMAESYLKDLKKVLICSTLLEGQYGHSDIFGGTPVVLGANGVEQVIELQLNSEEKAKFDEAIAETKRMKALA
Sequence of Protein kinase 7 (PK7), Plasmodium falciparum 3D7 (PF3D7_0213400) (Q7YTF7 1-343): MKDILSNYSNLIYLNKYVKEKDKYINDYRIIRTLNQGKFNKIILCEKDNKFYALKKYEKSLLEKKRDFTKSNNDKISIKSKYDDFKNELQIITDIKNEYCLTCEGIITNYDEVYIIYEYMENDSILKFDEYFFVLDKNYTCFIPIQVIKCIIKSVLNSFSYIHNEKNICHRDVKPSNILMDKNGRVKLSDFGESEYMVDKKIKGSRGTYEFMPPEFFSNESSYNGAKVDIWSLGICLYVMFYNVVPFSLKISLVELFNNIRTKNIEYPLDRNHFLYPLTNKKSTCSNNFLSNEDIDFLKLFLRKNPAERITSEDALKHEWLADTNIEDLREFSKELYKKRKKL
Sequence of Plasmodium falciparum protein kinase 6 (PK6, PF3D7_1337100) (Q8IDW1 1-305): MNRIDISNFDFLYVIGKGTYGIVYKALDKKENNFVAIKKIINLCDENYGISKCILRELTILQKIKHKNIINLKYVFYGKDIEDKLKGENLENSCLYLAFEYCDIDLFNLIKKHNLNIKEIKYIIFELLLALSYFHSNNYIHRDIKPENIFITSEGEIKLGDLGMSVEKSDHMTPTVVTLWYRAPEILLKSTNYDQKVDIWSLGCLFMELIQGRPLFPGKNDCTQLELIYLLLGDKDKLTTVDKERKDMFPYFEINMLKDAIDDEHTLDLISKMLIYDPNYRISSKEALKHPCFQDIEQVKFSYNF

Consider `CCCCCCCCCCN1C(=O)C2C(CCCCNC(C)=O)NC3(C(=O)N(Cc4ccc(C(C)(C)C)cc4)c4ccccc43)C2C1=O` (configuration not stated), for which the growth inhibition was 65% (active) in assay [1] and 86% (active) in assay [4]. The inhibition is 3% in assay [2] and -3% in assay [3]. Besides, the result in assay [5], in assay [6], in assay [7] and in assay [8] was inactive.

Turning to `COc1ccc2nccc([C@@H](O)CN3CCC(NC(=O)c4ccc5nc(-n6cccc6)sc5c4)CC3)c2c1`, the growth inhibition was 40% in assay [1] and 90% (active) in assay [4]. In addition, the inhibition in assay [2] was 26%; in assay [3], -2%. Further, the result in assay [5], in assay [6], in assay [7] and in assay [8] was inactive.

Turning to `Cc1[nH]c(C)c(-c2ccc(Oc3cccc(Cl)c3)cc2)c(=O)c1Br`, the growth inhibition is 97% (active) in assay [1] and 98% (active) in assay [4]. Moreover, the inhibition was 46% in assay [2] and 3% in assay [3]. Moreover, the result in assay [5], in assay [6], in assay [7] and in assay [8] was inactive.

On to `COc1ccc(Nc2nc(NC3CCN(C)CC3)cc(-c3ccc(OC)cc3)n2)cc1`, for which the growth inhibition in assay [1] was 51% (active); in assay [4], 100% (active). Besides, the results for the inhibition in assay [2] and in assay [3] were 62% (active) and 4%, respectively. Also, the outcome in assay [5], in assay [6], in assay [7] and in assay [8] was inactive.

`CN(/N=C/C=C/c1ccc(Cl)cc1)c1nc(NCCc2ccc(O)cc2)nc(N2CCNCC2)n1`: the growth inhibition is 69% (active) in assay [1] and 92% (active) in assay [4]. Moreover, the inhibition is 14% in assay [2] and 1% in assay [3]. Further, the outcome in assay [5], in assay [6], in assay [7] and in assay [8] was inactive.

`CCOC(=O)C1CCN(CCOc2cc(NC(=O)/C=C/c3ccccc3Cl)ccc2Br)CC1`: the growth inhibition in assay [1] is 29%; in assay [4] it was 87% (active). Further, the inhibition in assay [2] is 6%; in assay [3], -2%. In addition, the outcome in assay [5], in assay [6], in assay [7] and in assay [8] was inactive.

For the molecule `CCOc1ccc(C(C)NC(=O)C2COc3ccccc3O2)cc1OCC` (configuration not stated), the growth inhibition was 100% (active) in assay [1] and 101% (active) in assay [4]. Moreover, the inhibition is -4% in assay [2] and 1% in assay [3]. Besides, the outcome in assay [5], in assay [6], in assay [7] and in assay [8] was inactive.

With `COc1ccc(NC(=O)[C@H](CC(C)C)Nc2cc(C)nc(NCCOc3ccccc3)n2)cc1`, the growth inhibition in assay [1] was 65% (active); in assay [4], 100% (active). For the same molecule, the inhibition in assay [2] is -1%; in assay [3], 4%. In addition, the outcome in assay [5], in assay [6], in assay [7] and in assay [8] was inactive.

Regarding `Cc1[nH]c2ccccc2c1C(=O)C(C)Sc1nnc(-c2ccccc2F)o1` (configuration not stated), the growth inhibition in assay [1] and in assay [4] was 99% (active) in each case. Besides, the inhibition in assay [2] was 24%; in assay [3] it was -2%. For the same molecule, the result in assay [5], in assay [6], in assay [7] and in assay [8] was inactive.

With `COc1ccc(N2CCN(CCCCNC(=O)c3ccc(NC(=O)c4ccc(C(F)(F)F)cc4)cc3)CC2)c(OC)c1`, the growth inhibition in assay [1] is 8%; in assay [4] it was 100% (active). In addition, the results for the inhibition in assay [2] and in assay [3] were 4% and 6%, respectively. The outcome in assay [5], in assay [6], in assay [7] and in assay [8] was inactive.

Turning to `Oc1ccc(CCCNc2nc(NCc3cccc4ccccc34)nc(N3CCCNCC3)n2)cc1`, the growth inhibition in assay [1] is 62% (active); in assay [4] it was 96% (active). The inhibition in assay [2] was 98% (active); in assay [3], -2%. The result in assay [5], in assay [6], in assay [7] and in assay [8] was inactive.

Consider `O=C(Nc1cccc(F)c1)c1ccc(C(=O)NC2CCN(CC3CCCCC3)C2)cc1` (configuration not stated), for which the growth inhibition was 15% in assay [1] and 96% (active) in assay [4]. Further, the inhibition in assay [2] was 16%; in assay [3] it was -3%. The result in assay [5], in assay [6], in assay [7] and in assay [8] was inactive.

Take `COc1ccc2cc(-c3nc(-c4c(Cl)cccc4Cl)[nH]c3-c3ccnc(NCCC4CCCN4C)c3)ccc2c1` (configuration not stated): the values for the growth inhibition in assay [1] and in assay [4] were 82% (active) and 100% (active), respectively. The inhibition in assay [2] was 11%; in assay [3], 2%. Besides, the result in assay [5], in assay [6], in assay [7] and in assay [8] was inactive.

As to `N#Cc1cccc(NC(=O)Nc2cccc(-c3cccc(-c4nc5ccc(C(F)(F)F)cc5[nH]4)c3)c2)c1`, the growth inhibition in assay [1] is 99% (active); in assay [4] it was 100% (active). For the same molecule, the inhibition in assay [2] is 74% (active); in assay [3], 5%. Moreover, the outcome in assay [5], in assay [6], in assay [7] and in assay [8] was inactive.

For `Nc1ncc(-c2cc3ccccc3o2)c(N)n1`, the growth inhibition is 2% in assay [1] and 81% (active) in assay [4]. Besides, the inhibition is -3% in assay [2] and 0% in assay [3]. The outcome in assay [5], in assay [6], in assay [7] and in assay [8] was inactive.

Take `Cc1cc(N[C@@H](CC(C)C)C(=O)Nc2ccccc2)nc(NCc2ccccc2C)n1`: the values for the growth inhibition in assay [1] and in assay [4] were 81% (active) and 101% (active), respectively. Besides, the inhibition in assay [2] was 21%; in assay [3], 4%. Further, the outcome in assay [5], in assay [6], in assay [7] and in assay [8] was inactive.

`CC(=O)Nc1ccc(CN2CCC(NC(=O)c3ccc(-c4cccc(OC(C)C)c4)s3)CC2)cc1`: the growth inhibition in assay [1] was 13%; in assay [4] it was 89% (active). Also, the inhibition was 14% in assay [2] and -5% in assay [3]. Also, the outcome in assay [5], in assay [6], in assay [7] and in assay [8] was inactive.

For the molecule `O=c1[nH]c(NCCCNCc2cc3c(Cl)cc(Cl)cc3[nH]2)nc2ccccc12`, the growth inhibition in assay [1] is 4%; in assay [4], 91% (active). The inhibition was 10% in assay [2] and -3% in assay [3]. Moreover, the outcome in assay [5], in assay [6], in assay [7] and in assay [8] was inactive.

Turning to `CC(Sc1nc(-c2ccccc2)c(-c2ccccc2)o1)C(=O)NC1CC1` (configuration not stated), the growth inhibition in assay [1] was 91% (active); in assay [4], 94% (active). The inhibition in assay [2] is 13%; in assay [3], -2%. The result in assay [5], in assay [6], in assay [7] and in assay [8] was inactive.
